Test results taken from paper PMC12431657, “Discovery and mechanistic insights of dibenzoylmethane as a broad spectrum inhibitor of coronavirus” (PLOS Pathogens, 2025).
Counter-ions that a name gives are not always drawn. Like-named read-outs stand apart in the source and are kept apart here. The whole screen tested about 3,300 compounds, of which about 95 (3%) showed an effect of 50% or more. Only a selection was taken, and strong results are over-represented in it overall. Peptide text beside a SMILES is read from it.

Tested on: HCoV-229E
Design: species or system Huh-7; HTS, protection from HCoV-229E induced cell death, luminescent cell viability (CellCounting-Lite 2.0), inhibition rate
Conditions: 24 h post infection, 1 h compound pre-incubation, 10 µM, inhibitor

SMILES | 229E Inhibition rate | 229E Inhibition rate (229E Inhibition rate, 24 h)
COc1cc(O[C@@H]2O[C@H](CO[C@@H]3O[C@H](CO)[C@@H](O)[C@H](O)[C@H]3O)[C@@H](O)[C@H](O)[C@H]2O)c2c(O)c3c(=O)cc(C)oc3cc2c1 [Rubrofusarin gentiobioside] | 20.7% | –
COc1cccc(CCC(=O)O)c1 [3-(3-Methoxyphenyl)propionic acid] | 21.4% | –
O=CC[C@H](O)[C@H](O)CO [Thyminose] | 3.9% | –
C=C[C@H]1[C@H](O[C@@H]2O[C@H](CO)[C@@H](O)[C@H](O)[C@H]2O)OC=C(C(=O)OC)[C@H]1CC(=O)O [Secoxyloganin] | 44.3% | –
C[C@H](CCCC(C)(C)O)[C@H]1CC[C@H]2[C@@H]3CC=C4C[C@@H](O)CC[C@]4(C)[C@H]3CC[C@]12C [25-Hydroxycholesterol] | 3.1% | –
CC(C)CCC[C@@H](C)[C@H]1CC[C@H]2[C@@H]3CC=C4C[C@@H](O)CC[C@]4(C)[C@H]3CC[C@]12C [Cholesterol] | 13.1% | –
CC(C)CCC[C@](C)(O)[C@H]1CC[C@H]2[C@@H]3CC=C4C[C@@H](O)CC[C@]4(C)[C@H]3CC[C@@]21C [20(S)-Hydroxycholesterol] | 57% | –
Nc1ncnc(N[C@@H]2O[C@H](CO)[C@@H](O)[C@H]2O)c1[N+](=O)[O-] [Clitocine] | 17.5% | –
CC(C)=CCc1c(O[C@@H]2O[C@H](CO)[C@@H](O)[C@H](O)[C@H]2O)cc(O)c2c(=O)c(O[C@@H]3O[C@@H](C)[C@H](O)[C@@H](O)[C@H]3O)c(-c3ccc(O)cc3)oc12 [Epimedoside A] | 15.1% | –
COc1cc2c(cc1OC)[C@@H](Cc1ccc(O)c(Oc3cc4c(cc3OC)CCN(C)[C@@H]4Cc3ccc(O)cc3)c1)N(C)CC2 [Liensinine (perchlorate)] | – | 8.8%
COc1cc2c(cc1OC)[C@@H](Cc1ccc(O)c(Oc3cc4c(cc3OC)CCN(C)[C@@H]4Cc3ccc(O)cc3)c1)N(C)CC2 [Liensinine (Diperchlorate)] | – | 57.2%
COc1cc2c(cc1OC)[C@@H](Cc1ccc(O)c(Oc3cc4c(cc3OC)CCN(C)[C@@H]4Cc3ccc(O)cc3)c1)N(C)CC2 [Liensinine] | – | 44.3%
CC[C@]1(O)C[C@@H]2CN(CCc3c([nH]c4ccccc34)[C@@](C(=O)OC)(c3cc4c(cc3OC)N(C)[C@H]3[C@@](O)(C(=O)OC)[C@H](OC(C)=O)[C@]5(CC)C=CCN6CC[C@]43[C@@H]65)C2)C1 [Vinblastine (sulfate)] | 30.6% | –
CCC1=C[C@@H]2CN3CCc4c([nH]c5ccccc45)[C@@](C(=O)OC)(C2)[C@@H]13 [Catharanthine] | 54.2% | –
CC[C@H]1C[C@@H]2CN3CCc4c([nH]c5ccccc45)[C@](C(=O)OC)(C2)[C@H]13 [Coronaridine] | 41.8% | –
C=C(C)[C@@H]1CC=C(CO)CC1 [(S)-(−)-Perillyl alcohol] | 9.9% | –
C[C@H]1CC[C@@H]2[C@@H](C)[C@H]3[C@H](C[C@H]4[C@@H]5CC=C6C[C@@H](O)CC[C@]6(C)[C@H]5CC[C@]34C)N2C1 [Solanidine] | 24.2% | –
C=C[C@H]1CN2CC[C@H]1C[C@H]2[C@H](O)c1ccnc2ccccc12 [Cinchonidine] | 13.4% | –
C=C[C@H]1CN2CC[C@H]1C[C@@H]2[C@@H](O)c1ccnc2ccc(OC)cc12 [Quinidine hydrochloride monohydrate] | – | 48.6%
C=C[C@H]1CN2CC[C@H]1C[C@@H]2[C@@H](O)c1ccnc2ccccc12 [Cinchonine] | 53.6% | –
CC1(C)CCC[C@](C)([C@H]2CC[C@]3(C)[C@@H]2[C@H](O)C[C@@H]2[C@@]4(C)CC[C@H](O)C(C)(C)[C@@H]4[C@@H](O)C[C@]23C)O1 [Panaxatriol] | 15.9% | –
CC(C)=CCCC(C)CCO (stereo not shown) [Citronellol] | 12.8% | –
CC1(C)CC[C@]2(C(=O)O[C@@H]3O[C@H](CO)[C@@H](O)[C@H](O)[C@H]3O)CC[C@]3(C)C(=CC[C@@H]4[C@@]5(C)CC[C@H](O[C@@H]6O[C@H](C(=O)O)[C@@H](O)[C@H](O[C@@H]7OC[C@@H](O)[C@H](O)[C@H]7O)[C@H]6O)C(C)(C)[C@@H]5CC[C@]43C)[C@@H]2C1 [Momordin IIc] | 29.6% | –
CC(=O)[C@H]1CC[C@H]2[C@@H]3CC=C4C[C@@H](OS(=O)(=O)O)CC[C@]4(C)[C@H]3CC[C@]12C [Pregnenolone monosulfate (sodium)] | 55.9% | –
CC(=O)[C@H]1CC[C@H]2[C@@H]3CC=C4C[C@@H](O)CC[C@]4(C)[C@H]3CC[C@]12C [Pregnenolone] | 40.7% | –
CC(C)CCC[C@@H](C)[C@H]1CC[C@H]2[C@@H]3CC=C4C[C@@H](OS(=O)(=O)O)CC[C@]4(C)[C@H]3CC[C@]12C [Cholesteryl sulfate (sodium)] | 7.6% | –

SMILES | 229E Inhibition rate | 229E Inhibition rate (229E Inhibition rate, 24 h)
CC1(C)C(=O)[C@]2(C)CC[C@H]1C2 [(-)-Fenchone] | 23.7% | –
C=C1C[C@@]23CC[C@H]4[C@@](C)(CCC[C@@]4(C)C(=O)O[C@@H]4O[C@H](CO)[C@@H](O)[C@H](O[C@@H]5O[C@H](CO)[C@@H](O)[C@H](O)[C@H]5O)[C@H]4O[C@@H]4O[C@H](CO)[C@@H](O)[C@H](O)[C@H]4O)[C@@H]2CC[C@]1(O[C@@H]1O[C@H](CO)[C@@H](O)[C@H](O[C@@H]2O[C@H](CO)[C@@H](O)[C@H](O)[C@H]2O)[C@H]1O[C@@H]1O[C@H](CO)[C@@H](O)[C@H](O)[C@H]1O)C3 [Rebaudioside M] | 19.5% | –
OC[C@H]1O[C@@](CO)(OC[C@@]2(O[C@H]3O[C@H](CO)[C@@H](O)[C@H](O)[C@H]3O)O[C@H](CO)[C@@H](O)[C@@H]2O)[C@@H](O)[C@@H]1O [1-Kestose] | 18.6% | –
CC[C@H](C)[C@@H]1NC(=O)[C@@H]2CCCN2C(=O)[C@@H]2CCCN2C(=O)[C@@H]2CCCN2C(=O)[C@H](CC(C)C)NC(=O)CNC(=O)CNC(=O)[C@H](Cc2ccccc2)NC1=O [Heterophyllin B] (cyclo(FGGLPPPI)) | 12.9% | –
O=C(OCc1ccccc1)c1ccccc1 [Benzyl benzoate] | 12.5% | –
O=C(OCc1ccccc1)c1ccccc1O [Benzyl salicylate] | 24.5% | –
CC(=O)OCc1ccccc1 [Benzyl acetate] | 50.3% | –
C[C@H]1O[C@@H](Oc2ccc(COC(=O)CC(O)(CC(=O)OCc3ccc(O[C@@H]4O[C@H](CO)[C@@H](O)[C@H](O)[C@H]4O)cc3)C(=O)Oc3ccc(O[C@H]4O[C@H](CO)[C@@H](O)[C@H](O)[C@H]4O)cc3)cc2)[C@H](O)[C@@H](O)[C@@H]1O (stereo partly shown) [Parishin] | 9.7% | –
O=C1CC(C(=O)O)c2c1oc(=O)c1cc(O)c(O)c(O)c21 (stereo not shown) [Brevifolincarboxylic acid] | 6.4% | –
C[C@H]1[C@H](C)CC[C@]2(C)CC[C@]3(C)C(=CC[C@@H]4[C@@]5(C)CC[C@@H](O)[C@](C)(C(=O)O)[C@@H]5CC[C@]43C)[C@H]12 [β-Boswellic acid] | 22.5% | –
CCCCCCCCCCCCCCCCCCCCCCCC(=O)OC [Methyl tetracosanoate] | 11.5% | –
CCCCCCCCCCC(=O)OC [Methyl undecanoate] | 56.2% | –
CCCCCCCCCCCCCCCCCC(=O)OC [Methyl stearate] | 17.9% | –
C=C1C[C@@]23CC[C@H]4[C@@](C)(CCC[C@@]4(C)C(=O)O)[C@@H]2CC[C@]1(O[C@@H]1O[C@H](CO)[C@@H](O)[C@H](O[C@@H]2O[C@H](CO)[C@@H](O)[C@H](O)[C@H]2O)[C@H]1O[C@@H]1O[C@H](CO)[C@@H](O)[C@H](O)[C@H]1O)C3 [Rebaudioside B] | 36.9% | –
COc1cc(/C=C/C=O)ccc1O [Coniferaldehyde] | 38.5% | –
Nc1ncnc2c1ncn2[C@@H]1O[C@H](CO)C[C@H]1O [Cordycepin] | 15.3% | –
Nc1ncnc2c1ncn2[C@H]1C[C@H](O)[C@@H](CO)O1 [2'-Deoxyadenosine monohydrate] | – | 8.6%
Nc1ncnc2c1ncn2[C@@H]1C[C@H](CO)[C@@H](O)[C@H]1O [Aristeromycin] | 57.5% | –
O=C(/C=C/c1ccccc1)c1ccccc1 [trans-Chalcone] | – | 5.4%
O=C1C[C@@](O)(C(=O)O)[C@@H](C(=O)O)O1 [(-)-Hydroxycitric acid lactone] | 7.8% | –
O=C(O)CCCC(O)C(=O)O (stereo not shown) [2-Hydroxyadipic acid] | 14.9% | –
C[S@@+]([O-])CCCCN=C=S [(R)-sulforaphane] | 54% | –
C=C1C(=O)[C@@]23[C@H](O)C[C@@H]4C(C)(C)CC[C@H](O)[C@@]4(CO)[C@@H]2CC[C@@H]1[C@H]3O [Kamebakaurin] | 0% | –
C=C1C(=O)[C@]23[C@H](O)[C@H]1CC[C@H]2[C@@]12CO[C@]3(O)[C@@H](O)[C@@H]1C(C)(C)CC[C@@H]2O [Oridonin] | 0% | –
C=C1C(=O)[C@@]23[C@@H]4OC5O[C@@]2(O)[C@@H](O)[C@@H]2C(C)(C)CC[C@@H](O)[C@]52[C@@H]3CC[C@@H]14 [ponicidin] | 95.6% | –
COc1c2ccoc2c(O)c2oc(=O)ccc12 [8-Hydroxybergapten] | 7.9% | –
